Screens from PubChem.
Only some compounds are listed: those with a hit (about 1.5% of all), similar ones and a draw of the others.
gsp ag – qHTS for Agonist of gsp, the Etiologic Mutation Responsible for Fibrous Dysplasia/McCune-Albright Syndrome: qHTS; gsp mutant cells, cAMP HTRF, 30 min; actives 0.13% (n = 340,000); Potency, µM (top dose mostly 76.9 µM), usual class: activators; active means well fitted activation curve with a large enough effect; inconclusive means small, poorly fitted or top-dose-only effect, or another doubt; inactive means no such curve, though single readings can be large or run the other way; cell line not stated here;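 further: phosphodiesterase inhibitor Ro 20-1724 added with compounds to block cAMP breakdown; nearly all actives have a fitted effect of over 60% in size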
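Cells in DMEM/10% FBS with G418 were pretreated with compounds in DMSO plus […] (300 uM stock) for 30 min at 37C. cAMP was measured by HTRF (cAMP-d2 plus anti-cAMP antibody-K) after 30 min at room temperature.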
mIDH1 inhibitor – qHTS for Inhibitors of mutant isocitrate dehydrogenase 1 (IDH1): qHTS. Isocitrate dehydrogenase [NADP] cytoplasmic (Homo sapiens), O75874. IDH1-R132H enzyme, NADPH consumption, diaphorase/resazurin fluorescence. Potency, µM (top dose mostly 76.6 µM), hits mostly inhibitors. actives 0.093% (n = 390,000); further: nearly all actives have a fitted effect of over 65% in size
Target sequence (O75874 whole entry R132H, stated change not applied): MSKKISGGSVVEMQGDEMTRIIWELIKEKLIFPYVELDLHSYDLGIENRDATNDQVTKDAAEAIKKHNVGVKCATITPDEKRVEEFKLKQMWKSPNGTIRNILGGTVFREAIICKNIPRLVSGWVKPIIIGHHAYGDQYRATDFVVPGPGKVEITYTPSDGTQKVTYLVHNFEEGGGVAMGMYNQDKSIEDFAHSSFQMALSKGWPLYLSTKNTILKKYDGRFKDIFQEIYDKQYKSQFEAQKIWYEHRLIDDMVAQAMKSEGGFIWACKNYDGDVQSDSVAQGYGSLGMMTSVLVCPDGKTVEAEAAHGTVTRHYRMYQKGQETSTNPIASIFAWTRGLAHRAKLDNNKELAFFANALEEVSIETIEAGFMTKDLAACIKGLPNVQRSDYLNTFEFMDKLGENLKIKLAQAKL
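IDH1-R132H (0.5 ug/mL) preincubated 30 min with compound, then NADPH (0.016 mM) and alpha-KG (2 mM) added; 80 min at RT, pH 7.5. Remaining NADPH coupled via diaphorase/resazurin to fluorescence (540/590 nm); concentration-response curves normalized to no-enzyme control.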
IL-2 act – qHTS of IL-2 Activators; IL-2 activation reporter assay, cell-based qHTS; stimulated with anti-CD3/CD4/CD28 beads; in transgenic mouse T cells; activation, % (series mostly up to about 46 µM); actives 0.065% (n = 360,000); in the data active means activation above about 50%; inconclusive means mostly about 30% to 49%
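Readout: EGFP and DsRed signals by fluorescent plate cytometry. Unstimulated transgenic mouse T cells received compound 60 min before antibody-bead stimulation, then incubated 18 h at 37 degrees C.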
gsp antagonist – qHTS for Antagonists of gsp, the Etiologic Mutation Responsible for Fibrous Dysplasia/McCune-Albright Syndrome: qHTS; Potency, µM (titrated, usually from 76.9 µM), hits mostly inhibitors; gsp-mutant cells, cAMP HTRF, 30 min; AID 624288, 2012; actives 0.4% (n = 340,000); calls by dose curve; cell line not stated here;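 further: intracellular cAMP measured with PDE inhibitor Ro 20-1724 present during compound exposure; nearly all actives have a fitted effect of over 65% in size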
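HTRF cAMP measurement after 30 min RT detection following 30 min, 37C compound treatment alongside […] (added as 300 uM solution) in G418-selected cells seeded at 2000/well and grown 16–24 h.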
BRCA1 expr act – qHTS Assay to Identify Small Molecule Activators of BRCA1 Expression. MCF7-BRCA1-FFLuc reporter, luminescence, 48 h; response scale: scaled: vehicle 0%, 10 µM genistein 100%. Potency, µM (top dose mostly 46.1 µM), actives largely listed as activators. actives 1.1% (n = 380,000); further: nearly all actives have a fitted effect of over 80% in size
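MCF7-BRCA1-FFLuc, 2000 cells/well; 2 h attach, 37 °C/5% CO2; compound 48 h; luciferase substrate 15 min; luminescence end-point. Norm. to genistein 10 microM max activation and DMSO; concentration-response curves fitted.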
Resorufin autofl – qHTS for Inhibitors of mutant isocitrate dehydrogenase 1 (IDH1): Cherrypicks Autofluorescence Interference. shares compounds with mIDH1 inhibitor. Resorufin detection reagent fluorescence interference, cell-free. inhibition of signal, % at 51.2 µM. 750 tested, under 10 active. AID 623980, 2012
WT IDH1 inh – qHTS for Inhibitors of mutant isocitrate dehydrogenase 1 (IDH1): Cherrypicks in WT IDH1. shares compounds with mIDH1 inhibitor. WT IDH1 enzyme, NADPH diaphorase/resazurin fluorescence. Potency, µM (doses to about 115 µM), hits mostly inhibitors. actives 9% (n = 750). AID 623995, 2012; further: nearly all actives have a fitted effect of over 55% in size
Target sequence (O75874 whole entry, looked up): as the sequence (O75874 whole entry R132H, stated change not applied) above, with H132R counted along it
IDH1 R132H conf – qHTS for Inhibitors of mutant isocitrate dehydrogenase 1 (IDH1): Confirmation of Cherrypicks. shares compounds with mIDH1 inhibitor. Potency, µM (doses to about 76.6 µM), most hits filed as inhibitors. AID 624002, 2012. IDH1 R132H enzyme, NADPH diaphorase/resazurin fluorescence. actives 83% (n = 750); further: nearly all actives have a fitted effect of over 50% in size
Of the large screens only hits and unclear results are named; the others gave an inactive call (follow-up assays come after a bar, where shown). Unless noted, the call rests on the fitted dose curve; in most records, active means well fitted curve in the direction sought with a large enough effect; inconclusive means small, poorly fitted or top-dose-only effect, or another doubt; inactive means no such curve, though single readings can be large; an effect the other way counts as inactive or inconclusive.

O=C(N/N=C/c1c(O)n(C2CCCCC2)c(=S)[nH]c1=O)c1ccccc1O	mIDH1 inhibitor inconclusive | Resorufin autofl inactive | WT IDH1 inh inactive | IDH1 R132H conf 44.7µM
Cc1cc(C=C2C(=O)NC(=S)NC2=O)c(C)n1-c1ccc2c(c1)OCO2	mIDH1 inhibitor 41.4µM | Resorufin autofl inactive | WT IDH1 inh inconclusive | IDH1 R132H conf 35.5µM
CCC(=O)Oc1ccc(C(=O)Nc2cccc(C(=O)c3ccccc3)c2)cc1	mIDH1 inhibitor 26.1µM | Resorufin autofl inactive | WT IDH1 inh inactive | IDH1 R132H conf 10µM
Nc1ccc(CCN2CCN(c3cccc(C(F)(F)F)c3)CC2)cc1	none (no result: gsp ag)
Cc1cc(C=C2C(=O)NC(=O)NC2=O)c(C)n1-c1ccc2c(c1)OCO2	none
O=c1c2ccccc2nc(/C=C/c2cccnc2)n1Cc1ccccc1	mIDH1 inhibitor 41.4µM | Resorufin autofl inactive | WT IDH1 inh 44.7µM | IDH1 R132H conf 25.1µM
CCCCCc1nc2c(c(=O)c3ccccc3n2C)c(=O)n1C1CCCCCC1	mIDH1 inhibitor 10.4µM | Resorufin autofl inactive | WT IDH1 inh 35.5µM | IDH1 R132H conf 5.01µM
COCCCNC(=O)C1CCCN(C(=O)Nc2ccc(OC)cc2)C1 (stereo unspecified)	gsp ag inconclusive
CCOC(=O)c1c(-n2c(C)cc(C=C3C(=O)NC(=O)NC3=O)c2C)sc2c1CCCC2	mIDH1 inhibitor 18.5µM | Resorufin autofl inactive | WT IDH1 inh 28.2µM | IDH1 R132H conf 11.2µM
COCCCn1c(N)c(C(=O)Nc2sc3c(c2C(=O)OC)CCCC3)c2nc3ccccc3nc21	gsp ag inconclusive, mIDH1 inhibitor inconclusive | Resorufin autofl inactive | WT IDH1 inh inactive | IDH1 R132H conf inconclusive
CN(C)CCNC(=O)C(=O)NCC1OCCCN1S(=O)(=O)c1cccs1 (stereo unspecified)	none
CC(C)CC(=O)Nc1ccc(C(=O)Cn2c(=O)oc3ccccc32)cc1	gsp ag inconclusive
CCCCCc1nc2ccccc2c(=O)n1-c1ccc(C)cc1	none (no result: gsp ag, IL-2 act, gsp antagonist)
CN(C)C(=O)Oc1ccc(C(=O)c2ccccc2)cc1	none
CN1CCN(S(=O)(=O)c2cccc(C(=O)N3CCN(c4ccccc4F)CC3)c2)CC1	gsp ag inconclusive
FC(F)(F)c1ccc2c(c1)N(CCCN1CCN(CCCl)CC1)c1ccccc1S2	mIDH1 inhibitor 36.9µM | Resorufin autofl inactive | WT IDH1 inh inactive | IDH1 R132H conf 8.91µM
